Shown are actives, neighbours in structure and some others; about 10% of the full set was active somewhere.
MmCpn inh: Inhibitors of TCP-1 ring complex (TRiC) of Methanococcus maripaludis (MmCpn): qHTS; Chaperonin Mm-Cpn (Methanococcus maripaludis); purified Mm-Cpn ATPase, ADP Transcreener TR-FRET; Potency, µM (highest dose often 76.9 µM), inactives show top-dose activity, negative = inhibition, most hits filed as inhibitors; 330,000 tested, 0.031% active; further: potency means the concentration at half of the fitted maximal effect; nearly all actives have a fitted effect of over 80% in size
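25 nM Mm-CPN + cpd, 10 min 37°C; + 10 uM ATP, 30 min 37°C; buffer 30 mM Tris pH 7.4, 100 mM KCl, 5 mM MgCl2, 1 mM DTT; Transcreener ADP HTRF detection 30 min RT.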
VDR inhibitor: Inhibitors of the vitamin D receptor (VDR): qHTS | VDR-SRC2-3 peptide fluorescence polarization, 2 h | 400,000 tested, 0.93% active | Vitamin D3 receptor (Homo sapiens), P11473 | Potency, µM, for inactives: max response, negative = inhibition, most hits filed as inhibitors; further: potency means the concentration at half of the fitted maximal effect
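Two reagent solutions held at 4 deg C in the dark were dispensed, compounds pinned at 23 nl, and the mixture incubated 2 h at room temperature. Read-out: fluorescence polarization of VDR–SRC2-3 peptide binding.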
PLK1 PBD inh: qHTS for Inhibitors of PLK1-PDB (polo-like kinase 1 - polo-box domain): Primary Screen; Plk1 PBD binding of FITC phosphopeptide, fluorescence polarization; Potency, µM, inactives show max response, negative = inhibition, most hits filed as inhibitors; 360,000 tested, 2.8% active; further: potency means the concentration at half of the fitted maximal effect; series mostly up to about 57 µM; nearly all actives have a fitted effect of over 65% in size
Target sequence (P53350 whole entry, looked up, the tested form may be a part): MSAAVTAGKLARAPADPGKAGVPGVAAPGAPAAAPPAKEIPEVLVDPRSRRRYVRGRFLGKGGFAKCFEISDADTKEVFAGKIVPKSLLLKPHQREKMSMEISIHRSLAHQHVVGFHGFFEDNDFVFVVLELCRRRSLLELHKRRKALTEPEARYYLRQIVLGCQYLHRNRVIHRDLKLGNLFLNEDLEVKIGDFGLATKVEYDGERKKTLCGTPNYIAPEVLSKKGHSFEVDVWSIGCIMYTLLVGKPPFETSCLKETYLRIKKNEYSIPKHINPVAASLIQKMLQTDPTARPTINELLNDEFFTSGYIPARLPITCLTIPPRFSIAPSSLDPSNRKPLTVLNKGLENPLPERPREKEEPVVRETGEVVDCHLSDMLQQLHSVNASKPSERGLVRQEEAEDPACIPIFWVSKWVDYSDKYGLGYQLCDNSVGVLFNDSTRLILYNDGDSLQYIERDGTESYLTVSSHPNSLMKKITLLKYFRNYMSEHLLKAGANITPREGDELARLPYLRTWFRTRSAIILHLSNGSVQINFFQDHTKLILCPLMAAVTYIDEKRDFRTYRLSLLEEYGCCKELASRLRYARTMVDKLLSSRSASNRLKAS
Sfp PPTase inh: qHTS Assay for Inhibitors of Bacillus subtilis Sfp phosphopantetheinyl transferase (PPTase). AID 1490, 2009. Potency, µM, for the others: largest response in the series, negative = inhibition, most hits filed as inhibitors. Biochemical Sfp PPTase activity, qHTS. 310,000 tested, 3.5% active. 4'-phosphopantetheinyl transferase ffp (Bacillus subtilis), Q9F4F7;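 further: the enzyme is Sfp with the accession as filed and its product quenches rhodamine fluorescence; potency means the concentration at half of the fitted maximal effect; 0% = enzyme reaction without inhibitor and -100% = no enzyme wells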
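After 15 min at room temperature with compound, 15 nM Sfp received 5 uM rhodamine-CoA plus 12.5 uM BHQ-2-ybbR (50 mM Hepes pH 7.6, 10 mM MgCl2). Rate came from the fluorescence difference over 30 min, ex 525/em 598 nm.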
CCT modulator: High-Throughput Screening for Modulators of Cytosolic Chaperonin Activity; purified chaperonin ATPase assay, HTRF ADP detection, 30 min; 360,000 tested, 0.3% active; AID 651819, 2012; activity change, % (no concentration beside the values), hits read low; in the data active means activity change below about -30%
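Nucleotide hydrolysis assay: TRiC at 20–40 nM final (set by batch activity) with 10 uM ATP, 30 min at 37 °C, in presence of 76 uM compound. Detection by competitive ADP HTRF, 30 min ambient.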
G9a block: qHTS Assay for Inhibitors of Histone Lysine Methyltransferase G9a; Histone-lysine N-methyltransferase EHMT2 (Homo sapiens), Q96KQ7; AID 504332, 2011; Potency, µM (top dose mostly 102 µM), inactives show top-dose activity, negative = inhibition, hits mostly inhibitors; 350,000 tested, 8.8% active; G9a H3K9 monomethylation, AlphaScreen, 2 h; further: potency means the concentration at half of the fitted maximal effect; nearly all actives have a fitted effect of over 75% in size
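Methyltransferase reactions run at room temperature for 2 h (20 nM enzyme, 500 nM biotin-H3K9 peptide, 20 uM SAM) after a 15 min compound preincubation; product detected by AlphaScreen beads and anti-H3K9me1 antibody.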
Active calls of the source: *; ? = inconclusive; · = no result shown; ! = a repeat was not active; [ ] = remark or other dose. Unless noted, the call rests on the fitted dose curve; in most records, active means well fitted curve in the direction sought with a large enough effect; inconclusive means small, poorly fitted or top-dose-only effect, or another doubt; inactive means no such curve, though single readings can be large; an effect the other way counts as inactive or inconclusive. Unless noted, on the % scale 0 is the no-effect control and ±100 the full control effect.

SMILES	MmCpn inh	VDR inhibitor	PLK1 PBD inh	Sfp PPTase inh	CCT modulator	G9a block
Cc1ccc(Nc2nc(NCCO)nc3c2cnn3C)cc1Cl	2%	?	19µM*	3%	-1	29%
COC(=O)C(C(C)=O)C1=C/C(=N\S(=O)(=O)c2ccc(C)cc2)c2ccccc2C1=O (stereo unspecified)	-2%	4%	28µM*	?	0	45µM*
CCn1cc(C(=O)NCCCN(C)c2ccccc2)c(=O)c2cc(S(=O)(=O)N(C)C)ccc21	-2%	-13%	-11%	-2%	0	?
CC(C)NC(=O)NC(=O)CN1c2cccc3cccc(c23)S1(=O)=O	-2%	-11%	-14%	-8%	2	32µM*
CN1/C(=C/C=C(C#N)C#N)C(C)(C)c2ccccc21	2%	18%	?	-13%	-17	·
CC(=O)N1CCN(c2ccc(NCc3cccs3)cc2)CC1	-2%	-18%	?	22µM*	-1	6.3µM*
CCOC(=O)C1CCCN(C2CC(=O)N(c3cccc(C)c3)C2=O)C1 (stereo unspecified)	0%	?	-9%	-22%	-5	28µM*
O=C(Nc1cc(NC(=O)c2ccccc2Cl)ccc1Cl)c1ccccc1	·	-10%	·	·	·	4%[59 µM]
O=C(Cn1nc(Cc2ccncc2)c2ccccc2c1=O)Nc1cccc(C(F)(F)F)c1	·	-9%	·	·	·	-2%[59 µM]
CCc1ccc(OC(C)C(=O)N2CCC(c3nc4ccccc4s3)CC2)cc1 (stereo unspecified)	·	-1%	·	·	·	?
O=C(/C=C/c1ccco1)c1ccc(NC(=O)C23CC4CC(CC(C4)C2)C3)cc1	-11%	?	-24%	3.5µM*	0	4.5µM*
C/C(CCN1CCCc2nc(C)c(C)cc21)=N\O[C@@H](C)CN1CCCc2nc(C)c(C)cc21	·	·	·	2%	·	·
O=C1c2ccccc2C(Nc2ccc3c(c2)OCO3)N1Cc1ccc2c(c1)OCO2 (stereo unspecified)	1%	5%	-1%	?	-2	40µM*
COc1ccc(N(CC(=O)NCc2ccc3c(c2)OCO3)S(=O)(=O)c2c(C)nn(C)c2C)cc1	2%	-3%	-8%	1%	2	79µM*
Cc1ccc(/C=N/Nc2ccc(C(=O)O)cc2)o1	-8%	1%	-7%	11%	-2	-32%
O=C(O)CC(NC(=O)C1c2ccccc2Oc2ccccc21)c1ccc(Cl)cc1 (stereo unspecified)	1%	-15%	-7%	-4%	-1	11µM*
CCCCC[C@H](O)/C=C/[C@@H]1[C@H]2C/C(=C/CCCC(=O)O)C[C@H]2C[C@H]1O	·	-3%	·	37%	·	24%[59 µM]
CCc1cccc(NC(=O)Nc2csc3c2CCCC3)c1	·	-13%	·	·	·	33%[59 µM]
O=C1CCCc2c1cc(C(=O)NCc1ccco1)c(=O)n2-c1ccc(Cl)cc1	0%	-14%	-3%	56µM*	-2	-41%[59 µM]
CCc1c(C)sc(NC(=S)Nc2cccnc2)c1C(=O)OC	-2%	-12%	?	20µM*	-3	45µM*
O=C(O)Cn1c(=S)sc2ccccc21	?	-19%	-20%	10%	0	71µM*
COc1nc(-c2ccc(Cl)cc2)ccc1-c1noc(-c2ccco2)n1	2%	11%	-3%	-2%	-1	2.8µM*
COc1ccc(/C(O)=C2/C(=O)C(=O)N(CCN3CCOCC3)C2c2ccc(C)cc2)cc1 (stereo unspecified)	-1%	-4%	-6%	-1%	0	45µM*
COCCn1nnnc1C(c1ccc(C)cc1)N1CCN(Cc2ccc3c(c2)OCO3)CC1 (stereo unspecified)	1%	-11%	24µM*	17%	-2	1%
COc1ccc(C(=O)Oc2ccc3ccc(=O)oc3c2)cc1	1%	2%	1%	1%	1	5%
SMILES	MmCpn inh	VDR inhibitor	PLK1 PBD inh	Sfp PPTase inh	CCT modulator	G9a block
CC(=O)N1CCN(c2ccc(NCc3ccc(Br)o3)cc2)CC1	-3%	?	·	·	·	3%[0.501 µM]
COc1ccc(C(=O)Nc2ccc(NC(=O)c3cccs3)cc2)cc1Cl	3%	?	3.8µM*	-9%	1	-17%
CCOc1ccc(N(C(=O)c2ccccc2F)S(=O)(=O)c2ccc3c(c2)n(C)c(=O)n3C)cc1	·	-4%	·	·	·	-1%[59 µM]
CC(C)c1nn2c(=O)cc(COC(=O)c3ccco3)nc2s1	·	2%	·	·	·	-4%[59 µM]
O=C(NCc1ccccc1)/C(=C/c1ccccc1)NC(=O)c1ccco1	0%	2%	-11%	19%	0	25%[59 µM]
COCC(=O)Nc1ccc(OC)c(Cl)c1	-1%	-10%	-8%	6%	-2	-24%
COC(=O)c1cc(NC2c3ccccc3C(=O)N2Cc2ccco2)cc(C(=O)OC)c1 (stereo unspecified)	1%	-8%	-10%	12%	1	-1%
Cc1cccc(NC(=O)CN2CCc3cc4c(cc3C2)OCCCO4)c1	0%	5%	-5%	?	2	7.9µM*
Cc1nc2ccc([N+](=O)[O-])cc2nc1C	-1%	15%	2%	22%	-2	0%
CCOC(=O)c1c(C)n(C(=O)c2ccco2)c(=O)n1C(=O)c1ccco1	1%	?	?	-5%	-1	56µM*
Cc1ccc2c(=O)cc(C(=O)Nc3sc4c(c3C(=O)NCC3CCCO3)CCC4)oc2c1 (stereo unspecified)	·	12%	·	·	·	-32%[59 µM]
CC(=O)N1CCc2cc(C(=O)CN3CCC(C)CC3)ccc21	-2%	-9%	-9%	-11%	0	18µM*
CCC(=O)NC(c1ccc(C)cc1)c1cc(Cl)c2cccnc2c1O (stereo unspecified)	3%	-8%	·	·	·	·
COc1ccc(OC)c(NC(=O)C(C)n2c(=O)c(-c3ccccc3NC(C)=O)nc3ccccc32)c1 (stereo unspecified)	·	0%	·	·	·	-5%[59 µM]
Cc1cccc(NC(=O)C2CCCN(S(=O)(=O)c3cnc[nH]3)C2)c1C (stereo unspecified)	·	-2%	·	·	·	-36%[59 µM]
C/C(=N\Nc1nc(C)c(C)s1)c1ccc([N+](=O)[O-])cc1	2%	-16%	-24%	?	-2	18µM*
O=C(Cc1cc(=O)[nH][nH]1)N/N=C/c1c(F)cccc1Cl	1%	-5%	-2%	16%	-11	-5%
O=C(OCC(=O)c1ccc(Cl)cc1Cl)c1ccccn1	-19%	-16%	-3%	·	-3	·
COC(=O)C1=C(C)N(Cc2ccccc2)C(=NCC(C)C)N[C@H]1c1ccccc1	-1%	4%	-9%	17%	0	50µM*!
CC(C)(C)CN1CCNC(=O)C1CC(=O)N1CCOc2ccccc2C1 (stereo unspecified)	1%	1%	-2%	7%	1	50µM*
CC(C(=O)O)n1c2ccccc2c2cnn(C)c(=O)c21 (stereo unspecified)	-4%	-14%	-3%	3%	0	45µM*
